# Laboratory results reported in PubChem BioAssay (Tox21).
# Values without a mark were called inactive. Results filed as inconclusive are left out. Where a call stands in place of a potency, no number is given. The source made the active and inactive calls. Unless noted, calls follow the shape of the full dose curve.
# Legend:
# [1] = Nuclear factor erythroid 2-related factor 2/antioxidant responsive element (Nrf2/ARE) small molecule agonists: qHTS cell viability counter screen in human keratinocytes (AID 1919968; active = well fitted curve in the direction sought with a large enough effect in the repeat runs; an effect the other way counts as inactive or inconclusive; also: nearly all actives have a fitted effect of over 55% in size)
# Procedure, shortened: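 CellTiter-Fluor fluorescence, read 1 h after reagent, gave viability in the same wells as the ARE-luciferase assay. KeratinoSens cells (1,500/well) had 23 h compound exposure at 37 C/5% CO2 following 5 h plating.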
# [2] = Nuclear factor erythroid 2-related factor 2/antioxidant responsive element (Nrf2/ARE) small molecule agonists: luciferase reporter gene qHTS assay in human keratinocytes (AID 1919969); also: nearly all actives have a fitted effect of over 35% in size; also: potency is read from the fitted curve at half-maximal effect
# [3] = biological target: Gonadotropin-releasing hormone receptor (Homo sapiens) (UniProt P30968); assay: Human gonadotropin-releasing hormone receptor (GnRHR) small molecule agonists, calcium flux assay in GnRHR-HEK293 cells (AID 1920063); also: nearly all actives have a fitted effect of over 35% in size
# Procedure, shortened: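 Agonist mode: compounds at 15 concentrations, in triplicate, went onto calcium dye-loaded GnRHR-HEK293 cells. Intracellular calcium was then followed as 480/540 nm fluorescence at 1 s intervals over 3 min.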
# [4] = biological target: KiSS-1 receptor (Homo sapiens) (UniProt Q969F8); assay: Human kisspeptin (KISS1R) small molecule agonists, calcium flux assay in KISS1R-HEK293 cells (AID 1920064; active = well fitted curve in the direction sought with a large enough effect in the repeat runs; an effect the other way counts as inactive or inconclusive)
# Procedure, shortened: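 Agonist mode: intracellular calcium rise tracked at 1 s intervals over 3 min (480/540 nm) immediately after compound addition to dye-loaded KISS1R-HEK293 stable cells. Each compound tested at 15 concentrations in triplicate.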
# [5] = G protein-coupled receptor (GPCR) small molecule agonists, calcium flux assay: HEK293 wild type cell line counter screen (AID 1920065)
# Procedure, shortened: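 Calcium flux counter screen: compound added in agonist mode at 15 concentrations in triplicate to dye-loaded parental HEK293 cells. Fluorescence (480/540) read kinetically for 3 min; ATP served as positive control.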
# [6] = p53 small molecule agonists, cell-based qHTS assay with human liver microsomes: qHTS cell viability counter screen (AID 1963579); also: nearly all actives have a fitted effect of over 45% in size
# Procedure, shortened: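 Cytotoxicity counter screen: p53RE-bla, 4,000 cells/well; 5 h settle, 37 C/5% CO2; cpd + HLM 0.5 mg/mL + NADPH 0.5 mg/mL (final); 16 h, 37 C; CellTiter-Glo, 30 min RT, luminescence.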
# [7] = p53 small molecule agonists, cell-based qHTS assay with rat liver microsomes: qHTS cell viability counter screen (AID 1963580); also: nearly all actives have a fitted effect of over 45% in size
# Procedure, shortened: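 Counter screen for cytotoxicity under metabolic activation: rat liver microsomes and NADPH, 0.5 mg/mL final each, added with compounds to p53RE-bla HCT-116 cells; 16 h at 37 C, then ATP luminescence read.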
# [8] = p53 small molecule agonists, cell-based qHTS assay: qHTS cell viability counter screen (AID 1963581); also: nearly all actives have a fitted effect of over 45% in size
# Procedure, shortened: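 Counter screen read by CellTiter-Glo luminescence (ATP content, 30 min at room temperature), run in the same wells as the beta-lactamase reporter read. HCT-116 p53RE-bla cells saw compounds for 16 h at 37 C.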
# [9] = biological target: 5-hydroxytryptamine receptor 2A (Homo sapiens) (UniProt P28223); assay: 5-hydroxytryptamine receptor 2A (HTR2A) small molecule antagonists, cell-based qHTS assay (AID 1963586); also: nearly all actives have a fitted effect of over 45% in size
# Procedure, shortened: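 CHO cells stably expressing human HTR2A were plated for 18 h at 37 C, then loaded with calcium dye for 1 h. Compounds were preincubated 5 min at room temperature before DOI (4 nM solution) was added. Kinetic fluorescence was read for 3 min.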
# [10] = biological target: Muscarinic acetylcholine receptor M1 (Homo sapiens) (UniProt P11229); assay: Cholinergic receptor muscarinic 1 (CHRM1) small molecule antagonists, cell-based qHTS assay (AID 1963588); also: nearly all actives have a fitted effect of over 40% in size
# Procedure, shortened: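 Compounds were tested at 15 concentrations in three independent runs. Dye-loaded CHRM1-CHO cells were exposed 5 min at room temperature before stimulation by acetylcholine added at 50nM. Intracellular calcium was read kinetically on FDSS for 3 min.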
# [11] = biological target: Muscarinic acetylcholine receptor M1 (Homo sapiens) (UniProt P11229); assay: Cholinergic receptor muscarinic 1 (CHRM1) small molecule agonists, cell-based qHTS assay (AID 1963589); also: nearly all actives have a fitted effect of over 35% in size
# Procedure, shortened: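 Agonist-mode calcium-flux screen: compounds at 15 concentrations, three independent runs, were pin-transferred onto dye-loaded human CHRM1-CHO cells. Fluorescence was then recorded kinetically every second over minutes.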
# [12] = cAMP Responsive Elements (CRE) small molecule agonists, cell-based qHTS assay (AID 1963590)
# Procedure, shortened: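 Agonist mode: compound added to CRE-bla HEK 293T cells (2,000/well, 18 h after plating) for 3 h at 37 C/5% CO2. Reporter activity detected via FRET beta-lactamase substrate, 2 h room-temperature loading.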
# [13] = cAMP Responsive Elements (CRE) small molecule antagonists, cell-based qHTS assay (AID 1963591; active = well fitted inhibition curve with a large enough effect in the signal ratio in the repeat runs, not every such curve was filed as active; the % refers to the signal ratio)
# Procedure, shortened: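 Antagonist mode: compounds are added alongside the adenylyl cyclase activator NKH477 (0.25 uM final) to CRE-bla HEK293T cells for 3 h. LiveBLAzer FRET substrate, 2 h at room temperature, reports bla expression.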
# [14] = biological target: Beta-2 adrenergic receptor (Homo sapiens) (UniProt P07550); assay: Adrenergic beta2 receptor (ADRB2) small molecule agonists, cell-based qHTS assay (AID 1963593);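 also: CHO cells stably overexpressing human ADRB2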
# Procedure, shortened: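 CHO cells stably over-expressing ADRB2 were plated overnight at 37C, then dosed with compounds plus a stimulation mix containing 100uM IBMX and 25uM Ro-20-1724 for 0.5hr at room temperature. cAMP was measured by HTRF competition, 1hr.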
# [15] = biological target: D(2) dopamine receptor (Homo sapiens) (UniProt P14416); assay: Dopamine D2 receptor (DRD2) small molecule agonists, cell-based qHTS assay (AID 1963594); also: nearly all actives have a fitted effect of over 35% in size
# Procedure, shortened: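 HEK293 cells stably expressing DRD2 were cultured 24 h at 37 C, then given Ro20-1724 (0.1 mM final) and compounds for 10 min at room temperature. NKH477 (200nM) was then added for 30 min. cAMP was read by HTRF.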
# [16] = biological target: D(2) dopamine receptor (Homo sapiens) (UniProt P14416); assay: Dopamine D2 receptor (DRD2) small molecule antagonists, cell-based qHTS assay (AID 1963595; active = well fitted inhibition curve with a large enough effect in the signal ratio in the repeat runs, with a control signal flat; the % refers to the signal ratio)
# Procedure, shortened: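 In this cell-based antagonist screen, compounds act for 10 min at room temperature before a 30 min challenge with 12 nM quinpirole and 200 nM NKH477. cAMP is quantified by HTRF competition in DRD2-HEK293 cells containing 0.1 mM Ro20-1724.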
# [17] = biological target: 5-hydroxytryptamine receptor 2A (Homo sapiens) (UniProt P28223); assay: 5-hydroxytryptamine receptor 2A (HTR2A) small molecule agonists, cell-based qHTS assay (AID 1963587); also: nearly all actives have a fitted effect of over 30% in size
# Procedure, shortened: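 HTR2A-CHO cells, plated 18 h at 37 C/5% CO2, dye-loaded 1 h at 37 C; compounds in DMSO added by pin tool (agonist mode). Intracellular calcium flux read as kinetic fluorescence on FDSS over 2 min at 1 s intervals.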
# [18] = biological target: Beta-2 adrenergic receptor (Homo sapiens) (UniProt P07550); assay: Adrenergic beta2 receptor (ADRB2) small molecule antagonists, cell-based qHTS assay (AID 1963592); also: series mostly up to about 92 µM; nearly all actives have a fitted effect of over 50% in size
# Procedure, shortened: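 Assay format: CHO-ADRB2 cells, 18-20hr seeding at 37C/5% CO2, then compound plus 1nM isoproterenol agonist mix for 0.5hr RT. Homogeneous time-resolved fluorescence cAMP detection after 1hr, expressed as 665/615 nm ratio.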
# Chain of 5-hydroxytryptamine receptor 2A (Homo sapiens) (P28223 whole entry, looked up): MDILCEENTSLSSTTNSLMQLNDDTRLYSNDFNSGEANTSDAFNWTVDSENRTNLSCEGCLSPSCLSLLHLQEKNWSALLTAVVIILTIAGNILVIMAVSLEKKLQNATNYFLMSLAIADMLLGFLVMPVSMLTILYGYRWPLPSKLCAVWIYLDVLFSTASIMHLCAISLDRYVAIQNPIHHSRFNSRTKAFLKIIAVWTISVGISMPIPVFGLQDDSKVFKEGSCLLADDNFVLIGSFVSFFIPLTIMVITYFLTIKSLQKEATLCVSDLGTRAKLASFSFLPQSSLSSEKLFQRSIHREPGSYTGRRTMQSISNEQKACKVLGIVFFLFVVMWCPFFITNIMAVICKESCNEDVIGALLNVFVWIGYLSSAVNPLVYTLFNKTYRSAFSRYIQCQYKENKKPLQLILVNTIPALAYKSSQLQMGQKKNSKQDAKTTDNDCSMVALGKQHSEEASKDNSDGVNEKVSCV
# Chain of Beta-2 adrenergic receptor (Homo sapiens) (P07550 whole entry, looked up): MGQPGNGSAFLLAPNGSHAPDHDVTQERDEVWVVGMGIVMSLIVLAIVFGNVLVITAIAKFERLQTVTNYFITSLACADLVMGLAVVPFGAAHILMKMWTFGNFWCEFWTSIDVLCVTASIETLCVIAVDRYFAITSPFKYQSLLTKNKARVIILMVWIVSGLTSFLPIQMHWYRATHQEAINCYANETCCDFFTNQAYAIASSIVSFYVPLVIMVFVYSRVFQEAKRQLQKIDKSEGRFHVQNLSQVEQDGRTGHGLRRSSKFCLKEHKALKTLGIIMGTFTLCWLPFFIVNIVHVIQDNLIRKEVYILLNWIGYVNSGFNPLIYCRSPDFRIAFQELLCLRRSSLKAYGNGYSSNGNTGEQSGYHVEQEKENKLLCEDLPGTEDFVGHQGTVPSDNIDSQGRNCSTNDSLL
# Chain of KiSS-1 receptor (Homo sapiens) (Q969F8 whole entry, looked up): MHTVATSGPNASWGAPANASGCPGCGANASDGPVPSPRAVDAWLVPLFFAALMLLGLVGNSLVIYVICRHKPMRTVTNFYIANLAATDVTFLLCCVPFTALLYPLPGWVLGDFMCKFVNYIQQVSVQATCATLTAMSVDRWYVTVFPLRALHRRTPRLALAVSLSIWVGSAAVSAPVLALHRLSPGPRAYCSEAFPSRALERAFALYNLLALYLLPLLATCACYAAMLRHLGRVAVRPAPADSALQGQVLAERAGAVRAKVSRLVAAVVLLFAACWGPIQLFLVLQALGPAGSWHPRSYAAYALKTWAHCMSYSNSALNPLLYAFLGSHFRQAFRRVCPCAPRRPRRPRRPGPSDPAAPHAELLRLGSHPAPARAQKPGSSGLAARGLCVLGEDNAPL
# Chain of Muscarinic acetylcholine receptor M1 (Homo sapiens) (P11229 whole entry, looked up): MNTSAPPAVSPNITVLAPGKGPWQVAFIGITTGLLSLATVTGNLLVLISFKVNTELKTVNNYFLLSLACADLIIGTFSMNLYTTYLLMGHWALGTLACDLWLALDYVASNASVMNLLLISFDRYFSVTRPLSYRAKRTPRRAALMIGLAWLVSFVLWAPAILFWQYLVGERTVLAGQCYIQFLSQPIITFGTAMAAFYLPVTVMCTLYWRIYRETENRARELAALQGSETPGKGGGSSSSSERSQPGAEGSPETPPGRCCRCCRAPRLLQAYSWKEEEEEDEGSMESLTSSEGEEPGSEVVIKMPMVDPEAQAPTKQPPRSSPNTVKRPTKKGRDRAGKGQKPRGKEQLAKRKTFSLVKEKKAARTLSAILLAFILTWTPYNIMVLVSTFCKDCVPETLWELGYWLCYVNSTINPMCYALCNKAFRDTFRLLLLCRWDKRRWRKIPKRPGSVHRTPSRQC
# Chain of Gonadotropin-releasing hormone receptor (Homo sapiens) (P30968 whole entry, looked up): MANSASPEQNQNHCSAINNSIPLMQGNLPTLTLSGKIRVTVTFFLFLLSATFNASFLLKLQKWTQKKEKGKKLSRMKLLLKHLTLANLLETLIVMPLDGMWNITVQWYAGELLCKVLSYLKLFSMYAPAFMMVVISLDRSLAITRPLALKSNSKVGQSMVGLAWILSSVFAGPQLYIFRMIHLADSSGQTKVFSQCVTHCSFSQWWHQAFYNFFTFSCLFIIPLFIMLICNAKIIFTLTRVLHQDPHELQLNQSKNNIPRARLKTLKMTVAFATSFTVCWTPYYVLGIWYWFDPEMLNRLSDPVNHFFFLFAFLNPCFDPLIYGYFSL
# Chain of D(2) dopamine receptor (Homo sapiens) (P14416 whole entry, looked up): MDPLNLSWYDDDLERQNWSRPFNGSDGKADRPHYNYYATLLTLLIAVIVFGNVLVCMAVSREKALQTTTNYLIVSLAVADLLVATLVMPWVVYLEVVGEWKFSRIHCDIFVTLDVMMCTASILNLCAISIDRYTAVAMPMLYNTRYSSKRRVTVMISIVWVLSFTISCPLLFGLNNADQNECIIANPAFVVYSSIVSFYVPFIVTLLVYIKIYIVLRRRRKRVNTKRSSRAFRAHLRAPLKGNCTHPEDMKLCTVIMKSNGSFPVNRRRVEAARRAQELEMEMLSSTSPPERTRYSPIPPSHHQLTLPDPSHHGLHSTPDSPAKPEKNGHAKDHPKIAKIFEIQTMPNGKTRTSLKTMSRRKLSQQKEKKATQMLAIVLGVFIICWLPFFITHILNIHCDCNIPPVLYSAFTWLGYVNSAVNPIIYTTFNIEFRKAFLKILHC
SMILES,Potency [1],Potency [2],Potency [3],Potency [4],Potency [5],Potency [6],Potency [7],Potency [8],Potency [9],Potency [10],Potency [11],Potency [12],Potency [13],Potency [14],Potency [15],Potency [16],Potency [17],Potency [18]
CC(O)CN (centres undefined),inactive,inactive,inactive,inactive,inactive,inactive,inactive,inactive,inactive,inactive,inactive,inactive,inactive,inactive,inactive,inactive,,
O=[N+]([O-])c1cccc(Cl)c1Cl,inactive,inactive,inactive,inactive,inactive,inactive,inactive,inactive,,inactive,inactive,inactive,inactive,inactive,,inactive,inactive,inactive
O=C1CCCCCCCCCCCC(=O)OCCO1,inactive,inactive,inactive,inactive,inactive,inactive,inactive,inactive,inactive,inactive,inactive,,,inactive,inactive,,,inactive
C/C=C1/C(=O)C[C@H]2[C@@H]3CCC4=CC(=O)CC[C@]4(C)[C@H]3CC[C@]12C,inactive,68.4 µM (active),inactive,inactive,inactive,inactive,inactive,inactive,inactive,,inactive,,,,,inactive,inactive,inactive
